Article PMC5540273 (PLoS ONE, 2017)

test system: CDK8; conditions: concentration: 1 μM, replicates: in singlicate; n = 1
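Also: KINOMEscan kinase panel screen.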

Row | Structure (SMILES) | %Inh [%]
1 | CN(C)c1ncnc2nc[nH]c12 [SKF-31736] | 35
2 | O=C(O)C(F)(F)F.O=c1[nH]ccc2nc(N[C@@H]3CCNC3)nc(Nc3ccc4c(c3)S(=O)(=O)CC4)c12 [GSK2181306] | 0
3 | Cn1cc(-c2cnc(N)c3c(-c4ccc5c(c4)CCN5C(=O)Cc4ccccc4)csc23)cn1 [GSK2593074] | 19
4 | Cc1ccc(NC(=O)c2ccc(Cl)c(Cl)c2)cc1-c1ccc(C(=O)Nc2ccncc2)cc1 [GSK1398460] | 0

test system: CDK9; conditions: concentration: 1 μM, replicates: in singlicate; n = 1

Row | Structure (SMILES) | %Inh [%]
5 | N#CC1(c2cccc(C(=O)Nc3cccc(Oc4ccc5nc(NC(=O)C6CC6)sc5n4)c3)c2)CC1 | 0
6 | Cc1ccc(C)c(NC(=O)Nc2ccc(C)c(-c3ccc(C(=O)Nc4ccncc4)cc3)c2)c1 [GSK1398473] | 0
7 | O=C(Nc1n[nH]c2nc(-c3ccccc3O)ccc12)C1CC1 [SB-711880] | 0
8 | CCn1c(-c2nonc2N)nc2c(-c3ccccc3)ncc(OCCCN)c21.O=C(O)C(F)(F)F.O=C(O)C(F)(F)F [GSK260205] | 0
9 | Cl.Cl.NC(CNC(=O)c1cc(Br)c(-c2ccnc3[nH]ccc23)s1)c1ccccc1 (centres unmarked) [GSK1322949] | 15
10 | CCOc1nccc(-c2c(-c3ccc(F)cc3)ncn2C2CCNCC2)n1 [SB-249175] | 1
11 | COc1cccc2c(-c3ccncc3)c(-c3ccc(F)cc3)nn12 [GW468513] | 0
12 | CC(C)c1nc(-c2cccc(NS(=O)(=O)c3c(F)cccc3F)c2)c(-c2ccnc(Nc3ccc(N4CCOCC4)nc3)n2)s1.Cl [GSK1723980] | 75
13 | O=C(Nc1n[nH]c2cc(-c3cccs3)ccc12)C1CC1 [SB-731284] | 3
14 | Cc1ccc(NC(=O)c2cccc(N3CCCCC3)c2)cc1-c1ccc(C(=O)NCC2CC2)cc1 [GSK1917008] | 0
15 | Cl.O=C(Nc1ccc(Oc2ccc3[nH]c(NC(=O)c4ccco4)nc3c2)cc1)Nc1cc(C(F)(F)F)ccc1F [GW683134] | 5
16 | Cn1cc(-c2ccc3c(c2)CCN3C(=O)Cc2cc(F)cc(C(F)(F)F)c2)c2c(N)ncnc21 [GSK2635225] | 7
17 | COc1cc(Nc2nccc(N3CCC(NS(=O)(=O)c4ccc(NC(C)=O)cc4)CC3)n2)cc(OC)c1OC [GSK1379825] | 0
18 | O=C1NC(=O)C(c2ccccc2Cl)=C1Nc1cccc(Cl)c1 [SB-342409] | 0
19 | Cc1cc(-c2ccnc(Nc3cccc(C#N)c3)n2)cc(C)c1O [GSK1440913] | 52
20 | CC(C)NCC(Cc1ccccc1)NC(=O)c1cc(Br)c(-c2ccnc3[nH]ccc23)s1.Cl.Cl (centres unmarked) [GSK1383281] | 0
21 | Nc1ncc(-c2ccc3nccc(-c4ccncc4)c3c2)cc1S(=O)(=O)N1CCCCC1 [GSK1693850] | 5
22 | COc1cc(Nc2ccnc3cc(-c4ccncc4)ccc23)cc(OC)c1OC.Cl [GW494610] | 0
23 | COC(=O)Nc1nc2ccc(Oc3ccc(NC(=O)Nc4cc(C(F)(F)F)ccc4F)cc3)cc2[nH]1.Cl [GW654607] | 0

Row | Structure (SMILES) | %Inh [%]
24 | c1ccc(Oc2ccc(Nc3ccnc4cc(-c5ccc(CN6CCCCC6)o5)ccc34)cc2)nc1 [GW567143] | 0
25 | COc1cccc(CC(=O)N2CCc3cc(-c4cn(C)c5ncnc(N)c45)ccc32)c1 [GSK2608899] | 12
26 | COc1ccc(C)c(Nc2ccnc(Nc3ccc(-c4cnc[nH]4)cc3)n2)c1.Cl [GW784041] | 0
27 | CCNC(=O)/C=C/c1n[nH]c2cc(Sc3ccccc3C(=O)NC)ccc12 | 13
28 | Cl.N#CCc1ccc(Nc2nccc(Nc3ccc(Oc4ccccc4)cc3)n2)cc1 [GW639905] | 0
29 | CC(=O)Nc1cn2nc(Oc3cccc(NC(=O)c4cccc(C(F)(F)F)c4)c3)ccc2n1 | 0
30 | CCNc1nccc(-c2c(-c3ccc(F)cc3)ncn2C2CCN(C)CC2)n1 | 0
31 | COC(=O)Nc1nc2cc(Oc3ccc(NC(=O)Nc4cccc(SC)c4)cc3)ccc2[nH]1.Cl [GW697999] | 0
32 | Fc1cc(Cl)ccc1Nc1ccnc2cc(-c3ccc(CN4CCOCC4)o3)ccc12 [GW560109] | 0
33 | NCCC(NC(=O)c1cc(Br)c(-c2ccnc3[nH]ccc23)s1)c1ccccc1.O=C(O)C(F)(F)F.O=C(O)C(F)(F)F (centres unmarked) [GSK1307810] | 35
34 | Cc1ccc(O)cc1Nc1ccnc2cc(-c3ccc(CN4CCCCC4)o3)ccc12 [GW557777] | 0
35 | CCn1cnc2c(NCc3ccccc3)ncnc21 [SKF-96418] | 20
36 | CN(c1ccc(F)c(NC(=O)c2cccc(OC(C)(C)C#N)c2Cl)c1)c1ccc2nc(NC(=O)C3CC3)sc2n1 | 0
37 | Cn1cc(-c2ccc3c(c2)CCN3C(=O)Cc2cc(F)cc(F)c2F)c2c(N)ncnc21 [GSK2634140] | 3
38 | CN(C)c1ncnc2nc[nH]c12 [SKF-31736] | 0
39 | O=C(O)C(F)(F)F.O=c1[nH]ccc2nc(N[C@@H]3CCNC3)nc(Nc3ccc4c(c3)S(=O)(=O)CC4)c12 [GSK2181306] | 30
40 | Cn1cc(-c2cnc(N)c3c(-c4ccc5c(c4)CCN5C(=O)Cc4ccccc4)csc23)cn1 [GSK2593074] | 0
41 | Cc1ccc(NC(=O)c2ccc(Cl)c(Cl)c2)cc1-c1ccc(C(=O)Nc2ccncc2)cc1 [GSK1398460] | 2
